Data: PubChem BioAssay (NCATS)
Records with an inconclusive call do not appear. Where a call stands in place of a potency, no number is given. Unmarked numbers belong to inactive results. Calls of active or inactive are those of the source. The call rests on the fitted dose curve; in most records, active means well fitted curve in the direction sought with a large enough effect; inconclusive means small, poorly fitted or top-dose-only effect, or another doubt; inactive means no such curve, though single readings can be large; an effect the other way counts as inactive or inconclusive.

Legend:
[1] = target: Aldehyde dehydrogenase, mitochondrial (Homo sapiens) (UniProt P05091); experiment: qHTS for Inhibitors of the Aldehyde Dehydrogenase Family (ALDH2) Primary screen (AID 2061308); further: nearly all actives have a fitted effect of over 55% in size
[2] = target: Retinaldehyde dehydrogenase 3 (Homo sapiens) (UniProt P47895); experiment: qHTS for Inhibitors of the Aldehyde Dehydrogenase Family (ALDH1A3) Primary screen (AID 2061315)

| SMILES | Potency [1] | Potency [2] | activity change, negative = inhibition [1] | activity change, negative = inhibition [2] |
| --- | --- | --- | --- | --- |
| O=C(Nc1nnc(-c2cccs2)o1)c1ccc(Cl)cc1 | inactive | inactive | – | – |
| COC(=O)C12C(=O)C(C)(O)C(=O)C1(C)C(C)=CC1C3(C=O)CCC(OC(C)=O)C(C)(C)C3CCC12C (stereo not given) | inactive | inactive | – | – |
| O=C(Nc1ncc(Cc2ccc(C(F)(F)F)cc2)s1)c1cn(-c2ccccc2)cn1 | inactive | inactive | – | – |
| C[C@H]1C/C=C/[C@H]2[C@@H]3O[C@]3(C)[C@@H](C)[C@H]3[C@H](Cc4ccccc4)NC(=O)[C@]32OC(=O)O/C=C/[C@@](C)(O)C1=O | inactive | inactive | – | – |
| Cc1cc(-c2nnc3n2CCCCC3)c(C)n1-c1cccnc1 | inactive | inactive | – | – |
| C[C@@H]1C(=O)O[C@H]2[C@H](O)[C@@]34[C@@H]5OC(=O)[C@@]3(O[C@@H]3OC(=O)[C@@H](O)[C@@]34[C@H](C(C)(C)C)[C@H]5O)[C@@]12O | inactive | inactive | – | – |
| CCOc1ccc(CCNC(=O)c2cc3ccncc3n2Cc2cccc(C)c2)cc1OCC | inactive | inactive | – | – |
| CC(=O)OC1CC(O)C2(C)C(CC(OC(C)=O)C3(C)C2CCC2(C)C(c4ccoc4)C(=O)C4OC423)C1(C)C (stereo not given) | inactive | inactive | – | – |
| Cc1[nH]c2ccccc2c1P(=S)(c1ccccc1)c1ccccc1 | inactive | inactive | – | – |
| CCOc1ccc(CCNC(=O)c2cc3ccccc3n2Cc2cccc(C)n2)cc1OCC | inactive | inactive | – | – |
| O=S(=O)(Nc1ccccc1)c1ccc(NCc2ccc(Br)cc2O)cc1 | inactive | inactive | – | – |
| C=C(CO)C(=O)O[C@H]1CC(=C)[C@@H]2C[C@H](O)C(=C)[C@@H]2[C@H]2OC(=O)C(=C)[C@@H]21 | inactive | inactive | – | – |
| C[C@H]1O[C@@H](O[C@H]2C[C@@H](O)[C@]3(CO)C4C(CC[C@]3(O)C2)[C@@]2(O)CC[C@H](C3=CC(=O)OC3)[C@@]2(C)C[C@H]4O)[C@@H](O)[C@@H](O)[C@H]1O (stereo not given in full) | inactive | inactive | – | – |
| Cc1cccc2nc(NC3=NC(c4[nH]ncc4Cl)C4=C(CCCC4=O)N3)oc12 (stereo not given) | inactive | inactive | – | – |
| CC(C)=CCC[C@]1(C)C=Cc2c(O)c3c(c(CC=C(C)C)c2O1)O[C@]12C(=C[C@@H]4CC1C(C)(C)O[C@@]2(C/C=C(/C)C(=O)O)C4=O)C3=O | inactive | inactive | – | – |
| C[C@H]1O[C@@H](O[C@H]2[C@@H](O)C[C@H](O[C@H]3[C@@H](O)C[C@H](O[C@H]4CC[C@@]5(C)[C@H](CC[C@@H]6[C@@H]5CC[C@]5(C)[C@@H](C7=CC(=O)OC7)CC[C@]65O)C4)O[C@@H]3C)O[C@@H]2C)C[C@H](O)[C@@H]1O | inactive | inactive | – | – |
| C=C1C2(C)CC3C(C)(O)C4=CC(=O)OC(C)(C)C4=CCC3(C)C13C(=O)OC(C)C3(O)C2=O (stereo not given) | inactive | inactive | – | – |
| COc1ccc(C23CCC(=O)C=C2N(C)CC3)cc1OC (stereo not given) | inactive | inactive | – | – |

| SMILES | Potency [1] | Potency [2] | activity change, negative = inhibition [1] | activity change, negative = inhibition [2] |
| --- | --- | --- | --- | --- |
| CO[C@H]1C[C@H](O[C@H]2CC[C@]3(CO)[C@H]4CC[C@]5(C)[C@@H](C6=CC(=O)OC6)CC[C@]5(O)[C@@H]4CC[C@]3(O)C2)O[C@H](C)[C@H]1O | inactive | inactive | – | – |
| S=P(c1ccccc1)(c1ccccc1)c1c[nH]c2ccccc12 | inactive | inactive | – | – |
| Cc1ccccc1C(=O)N1CCc2cc(N3CCC(NC(=O)Cc4ccccc4)C3)ccc21 (stereo not given) | inactive | inactive | – | – |
| C/C=C(/C)C(=O)O[C@H]1[C@@H]2[C@H](C)C(=O)O[C@@H]2C[C@@H](C)[C@@H]2C=CC(=O)[C@]21C | inactive | inactive | – | – |
| C[N@@+]1(CC2CC2)CC[C@]23c4c5ccc(O)c4O[C@H]2C(=O)CC[C@@]3(O)[C@H]1C5 | inactive | inactive | – | – |
| C[C@]12CC[C@@H](O)C[C@@H]1CC[C@@H]1[C@@H]2CC[C@]2(C)C(=O)[C@@H](Br)C[C@@H]12 | inactive | inactive | – | – |
| CC1=C(C(=O)Nc2nccs2)C(c2ccccc2Br)N=C(Nc2nc3ccccc3o2)N1 (stereo not given) | inactive | inactive | – | – |
| CC(C)CCn1c(CN2CCN(C(=O)C3CC3)CC2)nc2c1c(=O)n(C)c(=O)n2C | inactive | inactive | – | – |
| COC1CC(=O)C23C(=O)NC(CC(C)C)C2C(C)=C(C)C(OO)C3/C=C(\C)CCC(O)C1O (stereo not given) | inactive | inactive | – | – |
| Cn1c(-c2ccccc2)c(P(=S)(c2ccccc2)c2ccccc2)c2ccccc21 | inactive | inactive | – | – |
| CCOc1ccc(CCNC(=O)c2cc3cnccc3n2Cc2cccc(C)c2)cc1OCC | inactive | inactive | – | – |
| O=C(NCCN1CCC2(CC1)C(=O)NCN2c1cccc(F)c1)c1ccc2ccccc2c1 | inactive | inactive | – | – |
| CCCc1ccc(NC(=O)c2ccc3c(c2)NC(=O)CS3)cc1 | inactive | inactive | – | – |
| CO[C@H]1[C@@H](O)[C@@H](C)O[C@@H](O[C@@H]2C=C3C(OC(C)=O)CC4(O)C(CC[C@]5(C)[C@@H](C6=CC(=O)OC6)CC[C@]45O)[C@@]3(C)CC2)[C@@H]1O (stereo not given in full) | inactive | inactive | – | – |
| N#Cc1ccc(NC(=O)Nc2nnc(-c3ccncc3)s2)cc1Cl | inactive | inactive | – | – |
| Cc1c(P(=S)(c2ccccc2)c2ccccc2)c2ccccc2n1C | inactive | inactive | – | – |
| Nc1ncnc2c1ncn2[C@@H]1O[C@@H]2COP(O)(=S)O[C@H]2[C@H]1O (stereo not given in full) | – | – | 4.01% [at 11.2 µM] | 2.78% [at 11.2 µM] |
